Holding throughout (assay): NCI-60 one-dose screen, 48 h (100 = growth as untreated, 0 = no growth, -100 = all killed)
Assay [1] has as its system SK-MEL-2 melanoma. To be noted: 10 µM unless noted.
Assay [2] has as its system EKVX NSCLC. The note with it: 10 µM unless noted.
The subject of assay [3] is SN12C renal. The note with it: 10 µM unless noted.
The test system of assay [4] is UO-31 renal. To be noted: 10 µM unless noted.
For assay [5], the system named is ACHN renal. To be noted: 10 µM unless noted.
The subject of assay [6] is CAKI-1 renal. To be noted: 10 µM.
Assay [7] deals with A498 renal. The note with it: 10 µM unless noted.
In assay [8] the test system is CCRF-CEM leukemia. To be noted: 10 µM unless noted.
For assay [9], the system named is MOLT-4 leukemia. To be noted: 10 µM unless noted.
Assay [10] relates to SR leukemia. The note with it: 10 µM unless noted.
In assay [11] the test system is RPMI-8226 leukemia. To be noted: 10 µM unless noted.
For assay [12], the system named is OVCAR-8 ovarian. The note with it: 10 µM unless noted.
Assay [13] concerns OVCAR-5 ovarian. To be noted: 10 µM unless noted.
Assay [14] has as its system OVCAR-4 ovarian. To be noted: 10 µM unless noted.
Assay [15] relates to SK-OV-3 ovarian. To be noted: 10 µM unless noted.
Assay [16] relates to IGROV1 ovarian. To be noted: 10 µM unless noted.
In assay [17] the test system is OVCAR-3 ovarian. The note with it: 10 µM unless noted.
Assay [18] relates to NCI/ADR-RES ovarian. To be noted: 10 µM unless noted.
Assay [19] concerns HS 578T breast. The note with it: 10 µM unless noted.

Compounds without any hit were thinned out: in the full panel of roughly 83,000, 20% have a hit.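 Percent growth is the endpoint: 0 to 100 indicates growth inhibition (40 means 60% inhibition), 0 means no net growth, and negative values indicate cell death.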 Unmarked numbers belong to inactive results. Calls of active or inactive are those of the source. The calls were made as follows: active = growth percent below 10; inactive = the rest.

Turning to `O=C(Nc1cccc(-n2ccc3c(NC(=O)c4ccccc4)nccc32)c1)Nc1ccc(Cl)c(C(F)(F)F)c1`, the growth is -5.89% (active) in assay [1]; 32.8% in assay [2]; 19.2% in [3]; 27.8% in [4]; 13.1% in [5]; 7.43% (active) in assay [6]. The growth in [7] was -3.31% (active); in assay [8], 4.74% (active); in assay [9] it was 12.8%; in assay [10], -11.6% (active); in [11], -35% (active); in [12] it was 4.34% (active). Moreover, the growth was 27.6% in assay [13]; 73.7% in assay [14]; 7.74% (active) in assay [15]; 16.7% in [16]; -21.1% (active) in [17]; -10.9% (active) in [18].

With `O=S(=O)(CCN1CCOCC1)Nc1cc(-c2ccc3ncnc(Nc4ccc(F)c(Cl)c4)c3c2)cnc1Cl`, the growth in [1] is 2.26% (active); in assay [2] it was 7.72% (active); in assay [3], 18%; in [4], -8.69% (active); in [5], 9.87% (active); in assay [6], 17%. Further, the growth in [7] was -40% (active); in assay [8], 14.5%; in assay [9] it was -8.59% (active); in [10] it was 18.8%; in [11] it was 9.83% (active); in assay [12] it was 16.1%. The growth in assay [13] is 12.1%; in [14] it was 11.5%; in assay [15], -25.4% (active); in assay [16] it was -24.1% (active); in [17], -8.19% (active); in [19], -18.3% (active). In [18], the growth was 48.6%.

Consider `CCOC(=O)CSc1nnc(-c2cc3c([nH]c4ccccc43)c(-c3cccc(O)c3)n2)n1-c1ccc(C)cc1`, for which the growth in [1] was 37.7%; in [2], 78.8%; in assay [3] it was 58.1%; in assay [4], 72.6%; in [5], 50.4%; in assay [6], 92.1%. Besides, the growth in [7] is 96.8%; in assay [8], 46.4%; in [9], 17.4%; in [10] it was 13.7%; in assay [11], 76.1%; in [12], 16.7%. In addition, the growth in assay [13] was 96.4%; in assay [14], 72.6%; in assay [15], 105%; in assay [16], 28.3%; in [17], 31.1%; in assay [19] it was 58.7%. For the same compound, the growth in assay [18] is 89.9%.

For the compound `O=C(Nc1ccc(-n2ccc3c(NC(=O)c4ccccc4)nccc32)cc1)c1cccc(C(F)(F)F)c1`, the growth in assay [1] was 46.1%; in assay [2], 52.7%; in assay [3], 39.8%; in [4], 23.7%; in assay [5], 33.4%; in assay [6] it was 19.4%. In addition, the growth was 39% in assay [7]; 22.1% in [8]; 18.6% in assay [9]; -2.23% (active) in assay [10]; 6.14% (active) in [11]; 30.4% in assay [12]. The growth in [13] is 52.5%; in assay [14], 108%; in assay [15], 36.2%; in assay [16], 33.3%; in assay [17], 20.9%; in assay [18], 19.8%.

As to `c1ccc(CNCCN(CCNCc2ccccn2)Cc2ccc3ccccc3c2)nc1`, the growth was 9.46% (active) in assay [1]; 15.4% in [2]; 7.67% (active) in assay [3]; -79.8% (active) in [4]; -27.9% (active) in [5]; -81.8% (active) in [6]. Also, the growth in assay [7] is -17.5% (active); in assay [8], 6.8% (active); in assay [9], -24.3% (active); in [10] it was 2.45% (active); in assay [11], 10.6%; in assay [12], 11.1%. The growth was 0.822% (active) in [13]; 0.169% (active) in [14]; -26% (active) in assay [15]; 7.31% (active) in [16]; 1.32% (active) in [17]; 41.3% in assay [19]. In addition, in assay [18], the growth is -13% (active).

Regarding `O=C(NCCNc1nccc(-c2c(-c3cccc(O)c3)nc3sccn23)n1)Nc1cc(C(F)(F)F)cc(C(F)(F)F)c1`, the growth in assay [1] was 110%; in [2], 52.2%; in [3], 82.8%; in assay [4] it was 73.1%; in assay [5] it was 65.9%; in [6], 72.3%. The growth in assay [7] was 86%; in [8], 39.1%; in assay [9], 60.2%; in [10], 65.3%; in assay [11], 45.7%; in [12], 52.8%. Moreover, the growth was 96.5% in assay [13]; 121% in [14]; 89.3% in assay [15]; 65.2% in assay [16]; 82.2% in assay [17]; 87.8% in assay [18].

In the case of `O=C(Nc1ccc(-n2cc(-c3ccncc3)c(-c3ccc(O)c(Cl)c3)n2)cc1)c1cc(C(F)(F)F)cc(C(F)(F)F)c1`, the growth in [1] is 68.8%; in assay [2] it was 66.3%; in assay [3] it was 64.4%; in [4] it was 50.8%; in [5], 54.2%; in assay [6] it was 54.4%. For the same compound, the growth in assay [7] is 76.7%; in assay [8], 31.1%; in assay [9], 28.3%; in [10], 58.8%; in assay [11] it was 27.9%; in [12], 69.5%. Moreover, the growth in assay [13] was 70.9%; in assay [14], 85.9%; in assay [15], 84%; in assay [16] it was 61.4%; in assay [17], 49.8%; in assay [18], 67.2%.

In the case of `O=C(Nc1cccc(-n2ccc3c(NC(=O)c4ccccc4)nccc32)c1)c1cccc(C(F)(F)F)c1`, the growth is 18.8% in assay [1]; 43.4% in [2]; 25% in assay [3]; 22.4% in [4]; 24.7% in [5]; 9.21% (active) in [6]. Besides, the growth in [7] was 7.75% (active); in assay [8] it was 8.28% (active); in assay [9], 13.1%; in assay [10], 1.05% (active); in assay [11], -36.1% (active); in assay [12], 3.8% (active). The growth was 32.5% in assay [13]; 72.9% in [14]; 12.1% in assay [15]; 15.9% in assay [16]; -8.09% (active) in assay [17]; -1.18% (active) in assay [18].

These data come from PubChem BioAssay (NCI).
